High-throughput results (PubChem BioAssay)
This is a sample that favours compounds with a hit; in the whole collection about 2% have one here.
NR1D1 modulator = Rev-erb alpha (human) modulation | P20393 | Rev-erbα–FITC-DNA binding, fluorescence polarization, 90 min | activity, % at 10 µM | hit rate 0.79% among 370,000;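 active = activity above about 14%, limit read from the data; passing the limit was not always enough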
ABCB6 inh MLPCN = human ABCB6 transporter inhibition | Q9NP58 | K562-ABCB6 porphyrin accumulation, flow cytometry, 1 h; stronger effect = lower value | fluorescence ratio to DMSO, % at 10 µM | hit rate 0.19% among 360,000 | AID 602162;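 active = fluorescence ratio to DMSO below 75%, the collection mean minus 3 SD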;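 note: signal is porphyrin accumulated inside mitochondria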
VLA-4 inh = inhibition in a human VLA-4 binding assay. P13612. hit rate 0.2% among 330,000. VLA-4 expressing cells, ligand binding flow cytometry. inhibition, % (about 7 µM as worked out from the volumes in the protocol); in the data active = inhibition above about 50%
PG9 Ab binder = binds the HIV-1 gp120 antibody PG9 | TR-FRET gp120-PG9 antibody binding | inhibition, % at 6.7 µM | hit rate 0.43% among 360,000; in the data active = inhibition above about 8.5%
Granule exo inh = blocks lytic granule exocytosis | TALL-104 LAMP-1 surface exposure, flow cytometry; cells stimulated with thapsigargin and PMA | inhibition, % at 10 µM | hit rate 0.66% among 360,000;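 active = inhibition above about 55%, limit read from the data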
VLA-4 allo CP = confirmation of allosteric modulators of human VLA-4 integrin; inhibition, % at 6.7 µM; shares compounds with VLA-4 inh; hit rate 2% among 1,300; U937 cells, HUTS-21 LIBS mAb binding, flow cytometry; LDV ligand present at threefold Kd; AID 2813; in the data active = inhibition above about 40%
Each line names hits and unclear results; the compound was inactive in the other large screens (follow-up assays come after a bar, where shown).

CCCCCN1C(=O)Cn2c(nc3ccccc3c2=O)C1C (stereo not drawn)	none | VLA-4 allo CP inactive
COc1ccc(/C=C\C(=O)NCc2ccc3c(c2)cc(C)n3C)cc1OC	VLA-4 inh 58.1 | VLA-4 allo CP inactive
O=C(NC1CCN(Cc2ccccc2)CC1)c1cc(-c2ccccn2)nc2ccccc12	none
COCCNC(=S)N(C)[C@H]1C[C@H]2c3[nH]c4c(-c5ccc6c(c5)OCO6)cccc4c3CCN2C[C@H]1[C@H](C)O	none (no result: ABCB6 inh MLPCN, VLA-4 inh, PG9 Ab binder, Granule exo inh)
O=C(C1CCN(c2ncnc3c2sc2cccc(F)c23)CC1)N1CCCC1	none (no result: ABCB6 inh MLPCN, Granule exo inh)
COc1ccccc1NC(=O)N(C)C[C@H]1OCc2cn(nn2)CCCC(=O)N([C@H](C)CO)C[C@@H]1C	none (no result: ABCB6 inh MLPCN, VLA-4 inh, Granule exo inh)
Cc1ccc(-c2nn3c(C)nnc3c3ccccc23)cc1S(=O)(=O)NCCO	none | VLA-4 allo CP inactive
COc1ccc2sc(-c3ccccc3OC)c(-c3ccc(OCCN(C)C)cc3)c2c1	none (no result: VLA-4 inh) | VLA-4 allo CP inactive
CCN1C(=O)Cc2cc(S(=O)(=O)NCCc3ccccc3)ccc21	none | VLA-4 allo CP inactive
Cc1cn(-c2cc(C(=O)Nc3ccc(C)c(NC(=O)N4CCNC4=O)c3)cc(C(F)(F)F)c2)cn1	VLA-4 inh 59.4 | VLA-4 allo CP inactive
CCC[C@H]1[C@@H](NCc2ccccc2)CC[C@@]23CCCN2C(=O)CCC[C@@H]13	none (no result: ABCB6 inh MLPCN, VLA-4 inh, PG9 Ab binder, Granule exo inh)
CCOC(=O)c1sc(=NC(=O)COc2ccccc2)n(C)c1C	none
COC(=O)[C@]12C[C@H](CC(=O)N3CCN(C(=O)c4ccco4)CC3)C(=O)N(CCc3ccc(OC)c(OC)c3)C1=C[C@H](COCc1ccccc1)O[C@@H]2C	none (no result: ABCB6 inh MLPCN, VLA-4 inh, PG9 Ab binder, Granule exo inh)
COC(=O)[C@H](CC(C)C)N(CCCc1cn(Cc2ccc(C)cc2)nn1)S(=O)(=O)c1ccccc1Br	none (no result: ABCB6 inh MLPCN, VLA-4 inh, PG9 Ab binder, Granule exo inh)
O=C(CCO)c1ccc(O)cc1	none
CC(=O)c1ccccc1NS(=O)(=O)c1ccccc1Cl	none | VLA-4 allo CP inactive
CCCCNC(=O)/C(C#N)=C/c1ccc(C(=O)OC)cc1	none (no result: NR1D1 modulator, PG9 Ab binder) | VLA-4 allo CP inactive
O=C(CCSc1ccc(Br)cc1)c1ccc(O)cc1	none | VLA-4 allo CP inactive
O=C(COC(=O)c1ccccc1Br)NCCc1ccc(F)cc1	none
Cc1ccccc1C(=O)N1CCC(C(=O)Nc2ccccc2N2CCCC2)CC1	none
CC1(C)CC[C@]2(C(=O)O)CC[C@]3(C)C(=CC[C@@H]4[C@@]5(C)CC[C@H](O)C(C)(C)[C@@H]5CC[C@]43C)[C@@H]2C1	none
CC(C)[C@@H]1CN=C(N)N1C[C@@H]1CCCN1C[C@H](C)N1C[C@@H](Cc2ccccc2)N(CCc2ccc(Cl)c(Cl)c2)C1=N	VLA-4 inh 52.8 (no result: NR1D1 modulator, PG9 Ab binder) | VLA-4 allo CP inactive
O=C(COC(=O)c1c(Cl)cccc1Cl)NC1CCCCCCC1	none | VLA-4 allo CP inactive
COc1ccc(C(=O)N2CCC(C(=O)Nc3ccccc3C)CC2)cc1OC	none
CCOC(=O)[C@@]12CN(C(=O)OC(C)(C)C)CC=C1N(Cc1ccc(OC)cc1)C(=O)[C@H]2CC(=O)N1CCC(c2ccccc2)CC1	none (no result: ABCB6 inh MLPCN, VLA-4 inh, PG9 Ab binder, Granule exo inh)
CC(C)CC(=O)Nc1ccc2c(c1)nc(CCN1CCCCC1)n2C	none | VLA-4 allo CP inactive
O=C(COc1ncnc2ccc(Br)cc12)NCc1ccco1	none
CCC(C)C(NC(=O)C(N)CC(C)C)C(=O)NC(CCC(=O)OCc1ccccc1)C(N)=O (stereo not drawn)	VLA-4 inh 54 | VLA-4 allo CP inactive
CC(Oc1ccccc1)c1ccnc2nc(N3CCOCC3)nn12 (stereo not drawn)	none
O=C(COC(=O)c1ccccc1Cl)NC1CCCCCC1	none | VLA-4 allo CP inactive
O=C(Cn1nnc(-c2ccc(N3CCOCC3)cc2)n1)c1ccccc1	none (no result: ABCB6 inh MLPCN, VLA-4 inh, PG9 Ab binder, Granule exo inh)
COc1ccc(C(=O)N2CCC(C(=O)Nc3ccc(OC)c(OC)c3)CC2)cc1	none | VLA-4 allo CP inactive
Nc1[nH]c(C(=O)c2ccccc2)c(-c2ccc(Cl)cc2F)c1C(=O)NCCc1c[nH]c2ccccc12	none (no result: ABCB6 inh MLPCN, VLA-4 inh, Granule exo inh)
C[C@@H]1OC(C2CCCCC2)N(C)[C@H]2C[C@H]3c4[nH]c5cccc(-c6ccccc6)c5c4CCN3C[C@@H]12 (stereo partly drawn)	none (no result: ABCB6 inh MLPCN, VLA-4 inh, PG9 Ab binder, Granule exo inh)
O=C(c1ccc2nc(N3CCOCC3)sc2c1)N1CCN(C(=O)c2ccco2)CC1	none | VLA-4 allo CP inactive
COCCn1nnnc1C(c1ccc(OC)cc1OC)N1CCN(c2ccccc2F)CC1 (stereo not drawn)	VLA-4 inh 99.2 | VLA-4 allo CP inactive
C=CCNC(=O)c1ccccc1NC(=O)COc1ccc(OC)cc1	none | VLA-4 allo CP inactive
CC(=O)c1ccc(NC(=O)COC(=O)c2ccc(F)cc2F)cc1	none | VLA-4 allo CP inactive
COc1cccc(CNC(=O)CN2CCCc3ccccc32)c1OC	none (no result: ABCB6 inh MLPCN, VLA-4 inh, PG9 Ab binder, Granule exo inh)
Cc1cc(C(=O)N2CCN(C(=O)c3ccco3)CC2)ccc1[N+](=O)[O-]	VLA-4 inh 51.0 | VLA-4 allo CP inactive
Cc1nc2c(c(=O)c3ccccc3n2C)c(=O)n1C1CCCC1	none (no result: ABCB6 inh MLPCN, VLA-4 inh, Granule exo inh)
